# Screening results (PubChem BioAssay)
# Shown are actives, neighbours in structure and some others; about 6.5% of the full set was active somewhere.
# Marburg entry inh – qHTS for inhibitors of binding or entry into cells for Marburg Virus; Marburg virus pseudotyped entry inhibition, cell reporter; Potency, µM (highest dose often 37.8 µM), hits mostly inhibitors; hit rate 1.8% among 300,000; AID 540276, 2011; calls by dose curve; tested in HEK293 cells
# Lassa entry inh – qHTS for Inhibitors of binding or entry into cells for Lassa Virus; Potency, µM (top dose mostly 37.9 µM), usual class: inhibitors; hit rate 1.2% among 300,000; Lassa virus pseudotype entry inhibition, cell reporter; calls by dose curve; tested in HEK293 cells; also: nearly all actives have a fitted effect of over 50% in size
# HCMV antiviral – qHTS Assay for inhibitors of the human cytomegalovirus (HCMV); hit rate 4.5% among 410,000; activity change, negative = inhibition, % at 57.5 µM; HFF cells, HCMV-luciferase reporter, 72 h; hits give low values; in the data active = activity change below about -60%; inconclusive = no clear call, values can overlap the other calls; inactive = above about -39%
#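 Inhibition of viral replication was scored as loss of reporter luminescence in HFFs infected with HCMV-luciferase (MOI 1 PFU/cell) for 72 h; compounds tested at 2 doses, normalized to buffer and Salinomycin controls.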
# VACV Venus inh – qHTS for Stage-Specific Inhibitors of Vaccinia Orthopoxvirus: Venus Reporter Primary qHTS. hit rate 0.46% among 330,000. Vaccinia virus Venus reporter expression, fluorescence. AID 720580, 2013. Potency, µM (highest dose often 36.5 µM), most hits filed as inhibitors; calls by dose curve; tested in A549 cells; also: nearly all actives have a fitted effect of over 30% in size
# VACV mCherry inh – qHTS for Stage-Specific Inhibitors of Vaccinia Orthopoxvirus: mCherry Reporter Primary qHTS; Potency, µM (top dose mostly 36.5 µM), most hits filed as inhibitors; AID 720579, 2013; Vaccinia virus mCherry reporter infection, fluorescence; hit rate 0.63% among 310,000; calls by dose curve; tested in A549 cells; also: nearly all actives have a fitted effect of over 35% in size
# FMDV antiviral – High Throughput Screening for Foot and Mouth Disease Virus Antivirals; hit rate 1.2% among 410,000; FMDV antiviral cell-based qHTS; AID 1159524, 2015; Potency, µM (titrated, usually from 57.9 µM), most hits filed as inhibitors; calls by dose curve; tested in HEK293T cells; also: read-out not given here; nearly all actives have a fitted effect of over 45% in size
# Hits are given with their value; – = inactive; ? = inconclusive; · = no result shown; + = active, no number; ! = a repeat was not active.
SMILES,Marburg entry inh,Lassa entry inh,HCMV antiviral,VACV Venus inh,VACV mCherry inh,FMDV antiviral
O=S(=O)(c1ccc(F)cc1)c1snnc1-c1ccccc1,?,?,-88.0,–,?,?
O=Nc1ccc2oc(=O)ccc2c1,12.6µM,?,·,·,·,·
CN(C)c1nc(NCc2ccccc2)nc(SCC(=O)Nc2ccccc2)n1,?,–,?,–,–,·
Cc1ccccc1COn1nnc2ccc(S(=O)(=O)N3CCOCC3)cc21,–,–,–,7.94µM,4.47µM,?
COC(=O)c1c(OCc2cccnc2)cc(=O)n2c1CCN(C(=O)c1cccc(N(C)C)c1)CC2,·,·,·,–,–,–
COc1ccc(Br)cc1CC1C(=O)Nc2ccccc21 (centres undefined),?,–,-74,?,–,?
CCOC(=O)c1c(NC(=O)Nc2ccc(F)cc2)sc(C(=O)N(C)C)c1C,–,–,–,–,–,–
COC(=O)C1=C(C)N(Cc2ccc(C(F)(F)F)cc2)C(=NCc2ccccc2)NC1c1cccc(F)c1 (centres undefined),·,·,-99,·,·,·
C[C@@H]1CN([C@H](C)CO)C(=O)c2cccc(NC(=O)Nc3ccc(F)cc3)c2O[C@H]1CN(C)C(=O)Nc1ccc(C(F)(F)F)cc1,·,·,-61,?,–,?
CC(C)CC(O)(c1ccccc1)C(CN1CCOCC1)c1ccccc1 (centres undefined),–,–,?,–,–,–
CCOC(=O)C1CCCN(S(=O)(=O)c2ccc(C)cc2)C1 (centres undefined),?,–,–,–,–,–
O=C1[C@H]2[C@H]3[C@H](O)[C@H](O)C/C(=N\OC[C@@H](O)COCc4ccco4)[C@H]3CC[C@H]2C(=O)N1Cc1ccccc1,–,·,·,·,·,·
CCOC(=O)/C=C/COc1ccccc1[N+](=O)[O-],–,–,-63.1,–,–,–
CN(C(=O)c1ccc(NC(=O)Cc2ccc(NC(=O)C3CCCN(C(=O)CCc4ccccc4)C3)cc2)cc1)C1CC1 (centres undefined),·,·,-86,?,?,?
Cc1cc(C)cc(NC(=O)CSc2n[nH]c(-c3cccnc3)n2)c1,–,–,–,–,–,–
COCCCNC(=S)N1CCN(c2nc(-c3ccccc3)cs2)CC1,·,·,-67.4,·,·,?
O=C(Nc1ccc(CN2CCCCC2)cc1)Nc1ccc(Br)cc1Cl,10µM,?,-61.7,–,–,–
COc1ccc(S(=O)(=O)N2CCCCC2)cc1N(C)S(=O)(=O)c1ccccc1,?,–,–,–,–,–
Cc1cc(C)cc(Nc2cc(C(=O)NCc3ccccc3)c3ccccc3n2)c1,?,–,–,–,?,–
O=C(O)c1ccc(C2Nc3ccccc3-c3nnc(SCc4ccc(Cl)cc4)nc3O2)cc1 (centres undefined),?,–,–,–,–,–
Cc1cc(=O)[nH]c(SCC(=O)Nc2ccc3c(c2)CCC3)c1C#N,·,·,-77,·,·,–
O=C(C/C=N\O)Nc1ccc(Oc2ccccc2)cc1,–,–,–,–,?,–
COc1ccc(-c2sc3ccc(N4CCOCC4)cc3c2C#CC(C)(C)O)cc1,·,·,–,–,–,–
O=C(CCCn1c(=O)[nH]c2ccccc2c1=O)NCc1ccccc1Cl,·,–,–,–,–,–
Oc1ccc(C[C@H]2CN([C@@H](Cc3ccccc3)CN3CCCC3CN3C(=S)NC[C@@H]3Cc3ccccc3)C(=S)N2CC2CCCCC2)cc1 (some centres undefined),·,·,?,–,–,–
SMILES,Marburg entry inh,Lassa entry inh,HCMV antiviral,VACV Venus inh,VACV mCherry inh,FMDV antiviral
COC(=O)c1cc(=O)n(CCc2ccccc2)c(=Nc2ccc(F)cc2)s1,·,·,–,–,–,?
COc1ccccc1N1CCN(c2nc(CNC(=O)c3sc(C)nc3C)nc3ccccc23)CC1,·,·,·,–,–,?
CS(=O)(=O)c1ncc(Cl)c(C(=O)Nc2ccc(N3CCOCC3)cc2)n1,?,?,·,–,–,·
CC(C)c1ccc(OCC(=O)N(Cc2cccs2)C2CCS(=O)(=O)C2)cc1 (centres undefined),?,–,–,–,–,?
N#Cc1c(N)n(CCc2ccc(F)cc2)c2nc3ccccc3nc12,–,–,-68.9,–,·,–
CCn1c(C(=O)NCc2cccc(Br)c2)cc2oc3ccccc3c21,?,·,-82,–,–,–
Oc1ccc(C[C@H]2CN([C@@H](Cc3cccc(O)c3)CN3CCC[C@@H]3CN3C(=S)NC[C@@H]3Cc3ccccc3)C(=S)N2CC2CCCCC2)cc1,·,·,-72,?,?,?
COc1ccccc1Cn1c(=S)[nH]c2cc(C(=O)NCCN(C)C)ccc2c1=O,10µM,–,–,–,–,–
Cc1oc2ccc(O)c(CN3CCCCCC3)c2c1C(=O)Nc1cccc(Cl)c1C,?,?,-100,–,?,?
Cc1cccc(NC(=O)CSc2nc3ccccc3c(=O)n2C)c1C,·,·,-68,–,–,?
COc1cc(Cl)c(CN2CCOc3ccc(CN4CCCCC4CO)cc3C2)cc1OC (centres undefined),·,·,·,–,–,–
COc1ccc(-n2cc(-c3ccc4c(c3)OCO4)n(CC(=O)Nc3cc(Cl)ccc3C)c2=O)cc1,?,–,–,?,?,–
CC1CCCCC1N(C)C1CCN(C(=O)CNC(=O)/C=C/c2cccc(Cl)c2)CC1 (centres undefined),·,·,-100,·,·,–
Cc1cc2ncn(/N=C/c3ccc([N+](=O)[O-])o3)c2cc1C,?,–,-62.5,15.8µM,28.2µM,·
O=c1[nH]/c(=C/c2ccc3c(c2)OCO3)c(=O)[nH]/c1=C\c1ccc2c(c1)OCO2,·,·,·,–,–,·
COc1ccc(OC)c(NC(=O)C2CCN(S(=O)(=O)c3ccc4c(c3)CC(C)N4C(C)=O)CC2)c1 (centres undefined),–,–,-86!,–,–,–
O=Cc1ccc(N2Cc3ccccc3C2)cc1,1.26µM,?,–,–,–,–
Cc1cc(C)c2c(=O)n3c(nc2c1)C(Cc1ccccc1)NC(=O)c1cc2ccccc2cc1-3 (centres undefined),·,·,-71.9,–,–,?
CNc1nc(N2CCCN(C)CC2)nc2cc(OC)c(OC)cc12,·,·,·,–,–,·
CCOc1ccc(NC(=O)Cc2ccc(-n3c(C)nc4cccnc43)cc2)cc1,·,–,?,–,–,–
CCn1c(SCC(=O)Nc2nccs2)nnc1-c1ccc(S(=O)(=O)N2CCCCC2)cc1,–,–,–,·,·,25µM
CC(=O)Nc1ccc2[nH]c3ccccc3c2c1,–,–,–,–,–,·
C=CC[C@@H](CC(=O)N[C@H](CO)Cc1ccccc1)C(=O)N[C@@H](C)COC(=O)[C@@H](CC=C)CC(=O)OC(C)(C)C,·,·,-60.2,–,–,–
COc1ccc2cc(/C=N/NC(=O)CN(c3ccccc3OC)S(=O)(=O)c3ccccc3)c(Cl)nc2c1,·,·,–,·,·,·
COc1ccc(CC(=O)NO)cc1OC,·,·,·,–,–,·
N#C/C(=N\Nc1cccc([N+](=O)[O-])c1)C(=O)c1ccc(Br)cc1,?,·,-101.0,?,1.78µM,?
Cc1nn(-c2ccccc2)c(C)c1/C=N/n1c(-c2ccncc2)n[nH]c1=S,?,?,-74,–,–,–
CCCN1C(C(=O)c2ccccc2)=C(OC(=O)COc2ccccc2)c2ccccc2S1(=O)=O,?,–,-88,?,?,–
O=C(c1ccco1)N1CCN(C23CC4CC(CC(C4)C2)C3)CC1,?,–,–,–,–,–
O=C(O)CCC(=O)NC(c1ccccc1)c1ccccc1,?,–,–,–,–,–
